From PubChem
This is a sample that favours compounds with a hit; in the whole collection about 2.7% have one here.
Env fusion inh – inhibitors of HIV Env-mediated cell fusion. HeLa-JRFL Env/CEM21 cell fusion, luciferase. inhibition, % at 12.3 µM. 1.1% of 360,000 active. AID 651610;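 active = mean replicate inhibition score of at least 50 and every replicate individually at or above 50; inconclusive = only one of the two criteria met; inactive = mean below 50 and not all replicates reaching 50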;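 note: 0% = plate neutral controls and 100% = maraviroc near 300 nM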
PGC1a acetyl inh – modulators of PGC1a acetylation; inhibition, % at 15.6 µM; U2OS PGC1a acetylation, AlphaScreen anti-acetyl-lysine; with virally co-expressed GCN5 acetyltransferase; AID 651687; 0.17% of 350,000 active;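 active = every replicate shows inhibition of at least 40%; inconclusive = mean inhibition at least 40% but some replicate below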;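 note: 0% = neutral control wells and 100% = positive control wells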
CFTR F508del cor – CFTR F508del correction in bronchial cells. activity (quench increase), % at 7.58 µM. 0.36% of 350,000 active. CFBE cells, YFP halide quenching; stimulated with forskolin plus potentiator P3; % fluorescence drop versus neutral controls. AID 720511;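 active = mean added fluorescence quench of at least 8% versus neutral control, with both replicates also reaching 8%; inconclusive = only one of the mean or replicate conditions met; inactive = mean below 8% and not both replicates reaching 8%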;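 note: cells transiently co-express mutant CFTR-F508del with the halide-sensitive YFP; corrector assay measuring rescue of mutant channel to the surface after 24 h compound exposure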
EWS-Fli block – inhibitors of EWS/Fli oncoprotein transcriptional activity; A673 NR0B1-luciferase reporter, viability-normalised; inhibition, % at 12.6 µM; 0.67% of 350,000 active; AID 651661;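 active = mean inhibition of at least 50% after viability correction, with every replicate also passing that limit; inconclusive = mean reaches 50% but only one of two replicates passes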;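 note: firefly luciferase signal divided by Alamar Blue viability fluorescence both relative to DMSO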
PAX8 inh HTS – inhibitors of PAX8 transcriptional activity in RMG-I cells; RMG-I TPO-luciferase reporter, SteadyGlo, 24 h; inhibition, % at 12.6 µM; 1.2% of 360,000 active; AID 652154;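 active = mean replicate inhibition at least 60% with every replicate also reaching 60%; inconclusive = only one of the two criteria is met; inactive = mean below 60% and not all replicates reaching 60%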;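 note: luciferase light reporting Pax8 driven TPO promoter activity; plate controls were median of neutral control wells for no effect and mitoxantrone controls for full effect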
INS-1E GSIS act – primary screen for activators of insulin secretion dependent on glucose, INS-1E cells, GLuc reporter luminescence; INS-1E GLuc reporter insulin secretion, 2-3 h; activation, % at 16.6 µM; 0.61% of 370,000 active; AID 743287;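 active = lowest replicate activation of at least 40%, so every replicate reaches that level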;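 note: 0% = median of neutral control wells and 100% = median of IBMX positive control wells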
The depositor's hits bear a star; ? = inconclusive; · = not tested or not shown; [ ] = dose if it differs, or a comment.

SMILES | Env fusion inh | PGC1a acetyl inh | CFTR F508del cor | EWS-Fli block | PAX8 inh HTS | INS-1E GSIS act
CCOc1ccccc1NC(=O)c1nc(S(=O)(=O)Cc2cccc(C)c2)ncc1Cl | -21 | · | 4 | 58* | 132* | -7
CCc1ccc(C(=O)Nc2cccnc2Oc2ccc(Cl)cc2)cc1 | 1 | 87* | 0 | -24 | -6 | -3
CCCCNC(=O)C[C@H]1C[C@@]2(C(=O)OC)C(=C[C@H](C(C)(C)C)O[C@@H]2C)N(CCC2=CCCCC2)C1=O | 72* | · | 0 | 9 | 7 | ·
COCCNC(=O)c1cc2c(c(-c3cccc(-c4cccc(F)c4)c3)n1)[C@H](CCO)N(S(=O)C(C)(C)C)C2 (stereo not given in full) | 6[16.7 µM] | -6 | 3 | 5 | 62* | -8
CN(C)C(=O)CCCc1nc(-c2ccc(Cl)cc2)no1 | 55* | 3 | · | · | · | -3
O=C(O)COc1ccc2c3c(c(=O)oc2c1)CCC3 | · | 5 | · | · | · | 131*
O=C(CSc1nnc(-c2ccccc2)n1Cc1ccccc1)NNC(=O)c1ccccc1O | 4 | 14 | · | 79* | 22 | -13
C[C@H]1CN([C@@H](C)CO)C(=O)c2cc(/C=C/c3ccccc3)cnc2O[C@@H]1CN(C)C(=O)Nc1ccc(C(F)(F)F)cc1 | 4[16.7 µM] | 9 | 6 | 17 | · | -14
COc1cc(SC)ccc1C(=O)Nc1ccc(Cl)cn1 | -277 | -6 | 1 | 84* | -150 | -2
CN(C)c1ccc(C=C2C=C(c3ccccc3)OC2=O)cc1 | -32 | 1 | 7 | -21 | -34 | ·
O=C(C[C@H]1C[C@@H]2c3cc(NC(=O)C4CCOCC4)ccc3O[C@@H]2[C@H](CO)O1)NCc1ccc(Oc2ccccc2)cc1 | 5[16.7 µM] | 7 | -1 | -4 | -17 | 3
C[C@@H]1CN([C@@H](C)CO)C(=O)c2cc(NC(=O)Cn3cnnn3)ccc2O[C@@H]1CN(C)C(=O)Nc1ccc(C(F)(F)F)cc1 | · | 2 | 2 | -5 | · | -8
COc1ccccc1/C=C/CN1CCCC(CCC(=O)NCc2ccc(F)c(F)c2)C1 (stereo not given) | 63* | -1 | -8 | 22 | 24 | -13
CCOc1ccc(C(=O)Nc2ccc(NC(=O)c3cccs3)cc2)cc1[N+](=O)[O-] | -164 | -10 | · | · | -8 | 104*
Cc1ccc2nc(-c3ccc(NC(=O)COC(=O)c4ccc(Br)o4)cc3)sc2c1 | -66 | · | · | · | -51 | 1
COc1cccc(/C=N/Nc2nc(Nc3ccc([N+](=O)[O-])cc3)nc(N3CCCC3)n2)c1O | 22 | 4 | -3 | 12 | 95* | 6
O=C(NCc1ccccn1)[C@@H]1[C@@H](CO)[C@@H]2Cn3c(ccc(C4=CCCC4)c3=O)[C@H]1N2Cc1cccnc1 | 8[16.7 µM] | · | · | -4 | 2 | 18
Cc1cccc(/C=C2/Sc3ccc(C(=O)NCCCN4CCOCC4)cc3NC2=O)c1 | -7 | -4 | 2 | 16 | 12 | 5
Cc1ccnc2c1ccc1ccccc12 | -1 | -12 | -3 | -7 | 0 | 1
CN(C)C(=O)C[C@@H]1C[C@@H]2c3cc(NS(C)(=O)=O)ccc3O[C@@H]2[C@H](CO)O1 | 5[16.7 µM] | -3 | 2 | 3 | -20 | 1
C[C@H]1CN([C@@H](C)CO)S(=O)(=O)c2ccc(C#Cc3ccccc3)cc2O[C@@H]1CN(C)C(=O)CN(C)C | 15[16.7 µM] | -23 | -2 | 13 | · | 48*
N#C[C@@H]1[C@@H](c2ccc(C#CCC3CCCC3)cc2)[C@H](CO)N1C(=O)c1ccccn1 | -14[16.7 µM] | -32 | 5 | 4 | 14 | -8
O=C(O)CSCC(=O)Nc1ccc(C2CCCCC2)cc1 | 98* | 18 | · | · | · | 5
COc1ccc(NC(=O)N(C)C[C@H]2Oc3ncc(C#C[C@@H](C)O)cc3C(=O)N([C@@H](C)CO)C[C@@H]2C)cc1 | -9[16.7 µM] | 1 | -2 | -7 | · | 31
CC(=O)c1c(C)[nH]c(C(=O)OCC(=O)Nc2cc(Cl)ccc2[N+](=O)[O-])c1C | 1 | · | · | 5 | 26 | -27
SMILES | Env fusion inh | PGC1a acetyl inh | CFTR F508del cor | EWS-Fli block | PAX8 inh HTS | INS-1E GSIS act
Cc1nn(-c2ccccc2)c(N2CCCC2)c1/C=N/NC(=S)Nc1ccc(F)cc1 | 6 | 1 | 2 | -2 | -21 | 75*
CCC(=O)N1C[C@H](C)[C@@H](OC)CN(C)C(=O)c2cc(NC(=O)c3ccc(F)cc3)ccc2OC[C@H]1C | 6[16.7 µM] | -3 | 1 | -4 | 10 | -3
CCCC#Cc1ccc2c(c1)O[C@@H](CN(C)C(=O)C1CCCCC1)[C@@H](C)CN([C@H](C)CO)S2(=O)=O | 22[16.7 µM] | -17 | 1 | 14 | · | -18
O=C(C[C@@H]1C[C@@H]2c3cc(NC(=O)NC4CCCC4)ccc3O[C@@H]2[C@H](CO)O1)NCc1ccccc1F | 4[16.7 µM] | -2 | -1 | 2 | -1 | -1
CCOc1nc(Nc2ccccc2F)nc(OCC)n1 | 2 | · | 3 | -4 | -44 | 62*
O=C(NCC(=O)N1CCN(c2ncccn2)CC1)c1ccccc1OC(F)F | 86* | 1 | -3 | -5 | 6 | -2
C=CCOc1c(Br)cc(CNc2ccc(NC(=O)C(C)C)c(OC)c2)cc1OC | 90* | 4 | · | · | · | -42
COc1cccc(NC(=O)CN(C)C(=O)c2cccc(S(=O)(=O)N3CCN(c4ccc(F)cc4)CC3)c2)c1 | 39 | -4 | -1 | 28 | 43 | -36
Cc1nn(-c2ccccc2)c(C)c1NC(=O)COC(=O)CCOc1ccccc1 | -1 | 0 | -2 | -8 | -7 | 6
COCC(=O)N1CCC2(CC1)CN(C(=O)NC1CCCC1)[C@@H](CO)c1c2c2ccc(OC)cc2n1C | · | 11 | -1 | 12 | 68* | 2
CC(=O)c1ccc(NC(=O)CN2c3cccc4cccc(c34)S2(=O)=O)cc1 | -13 | -7 | 0 | -2 | · | -5
Cc1ccccc1S(=O)(=O)N1CC(=O)N2[C@@H](CO)[C@H](c3ccc(C#CCC4CCCC4)cc3)[C@@H]2C1 | · | -3 | -4 | -1 | -9 | 43*
COc1cc(C(=O)Nc2ccccc2C(=O)Nc2ccccn2)cc(OC)c1OC | -58 | 8 | 13* | 6 | 29 | -1
